# Screening results as filed in PubChem.
# Only some compounds are listed: those with a hit (about 6.7% of all), similar ones and a draw of the others.
# T cruzi growth-1: T. cruzi proliferation inhibition. T. cruzi beta-gal in NIH3T3, GalScreen luminescence, 90 h. inhibition, % at 8.34 µM. 5.9% of 77,000 active;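 active means mean inhibition above about 93%, with at least 55% of replicates each passing it, limit read from the data, passing the limit was not always enough; inconclusive means only one of those two conditions holds; inactive means neither condition holds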
# Pf Dd2 growth: blocks growth of Plasmodium falciparum Dd2 parasites; P. falciparum Dd2 growth, SYBR Green, 72 h; active compounds read low; activity change, % at 10 µM; 2.3% of 94,000 active; AID 1159554; in the data active means activity change below about -80%; inconclusive means no clear call, values can overlap the other calls
# C diff growth: blocks growth of Clostridium difficile. Clostridium difficile clinical isolate growth, OD600, 24 h; active compounds read low. growth activity, negative = inhibition, % at 16 µg/mL (by protocol). 0.25% of 86,000 active. AID 1259249;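 active means mean growth activity at or below -80% and every replicate also at or below -80%; inconclusive means mean at or below -80% but some replicate above -80%; inactive means mean growth activity above -80%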;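 further: 0% = DMSO wells and -100% = levofloxacin 16 µg/mL wells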
# T cruzi growth-2: Trypanosoma cruzi proliferation inhibition | shares compounds with T cruzi growth-1 | T. cruzi beta-gal in NIH3T3, GalScreen luminescence, 90 h | inhibition, % at 8.35 µM | 72% of 5,600 active;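 active means mean replicate inhibition above about 95% and at least 55% of replicates individually reaching it, limit read from the data; inconclusive means only one of the two criteria is met; inactive means neither criterion is met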
# T cruzi growth-3: inhibitors of T. cruzi proliferation; inhibition, % at 2.09 µM; T. cruzi beta-gal in NIH3T3, GalScreen luminescence, 90 h; shares compounds with T cruzi growth-1; 21% of 5,600 active;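 active means mean inhibition above about 95%, with at least 55% of replicates also reaching it, limit read from the data; inconclusive means meets just one of the two conditions; inactive means meets neither condition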;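 further: plate controls were neutral control median for no effect and positive control median for full effect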
# NIH3T3 tox: NIH/3T3 (mouse) viability loss. shares compounds with T cruzi growth-1. NIH/3T3 viability, CellTiter-Glo ATP luminescence, 90 h. cytotoxicity (signal decrease), % at 8.35 µM. AID 651742. 14% of 5,600 active;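 active means mean signal decrease across replicates above about 35% based on untreated-well scatter, with enough replicates individually passing, limit read from the data; inconclusive means no rule stated though some were filed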;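 further: 0% = median of neutral control wells and 100% = median of positive control wells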
# 3T3 cytotox 2: NIH/3T3 (mouse) viability loss | shares compounds with T cruzi growth-1 | NIH/3T3 viability, CellTiter-Glo ATP luminescence, 90 h | inhibition, % at 24.9 µM | 56% of 5,600 active;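 active means mean loss of cell viability signal at or above a set limit, and enough replicates individually reaching it; inconclusive means meets only the mean limit or only the replicate share; inactive means meets neither condition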;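 further: 0% = median of neutral control wells and 100% = median of positive control wells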
# * = called active by the depositor; ? = inconclusive; . = not tested or not shown.
SMILES,T cruzi growth-1,Pf Dd2 growth,C diff growth,T cruzi growth-2,T cruzi growth-3,NIH3T3 tox,3T3 cytotox 2
C[C@@H]1CN([C@H](C)CO)C(=O)c2cc(C3=CCCCC3)cnc2O[C@@H]1CN(C)Cc1ccccn1,.,6,6,.,.,.,.
O=C(c1ccccc1)N1CC[C@@H]2[C@@H](CO)Nc3ccc(C#Cc4cccc(F)c4)cc3[C@@H]21,84,-17,18,.,.,.,.
C[C@H]1CCCCO[C@@H](CN(C)C(=O)Nc2ccc(C(F)(F)F)cc2)[C@@H](C)CN([C@@H](C)CO)C(=O)c2cc(NC(=O)Nc3cccc4ccccc34)ccc2O1,90,-1,-18,.,.,.,.
C[C@H](CO)N1C[C@H](C)[C@@H](CN(C)Cc2ccncc2)Oc2cc(C3=CCCC3)ccc2S1(=O)=O,87,34,2,.,.,.,.
C[C@@H]1CCCCO[C@H](CN(C)Cc2ccc(C(=O)O)cc2)[C@H](C)CN([C@H](C)CO)C(=O)c2cc(NS(=O)(=O)c3cn(C)cn3)ccc2O1,25,56,-2,.,.,.,.
COc1ccc(S(=O)(=O)N(C)C[C@H]2Oc3c(NC(=O)c4cc(C)nn4C)cccc3C(=O)N([C@@H](C)CO)C[C@H]2C)cc1,-62,-14,-1,.,.,.,.
C[C@H]1CN([C@@H](C)CO)S(=O)(=O)c2ccc(-c3ccncc3)cc2O[C@H]1CN(C)C(=O)c1ccc2c(c1)OCO2,102*,-51,3,103*,89,24,44*
CC(C)NC(=O)Nc1cccc2c1O[C@@H](CN(C)Cc1ccc(C(=O)Nc3ccccc3N)cc1)[C@@H](C)CN([C@H](C)CO)C2=O,.,-45,1,.,.,.,.
CC=Cc1ccc2n(c1=O)C[C@@H]1[C@@H](CO)[C@H](C(=O)NCC3CC3)N(Cc3cccnc3)[C@H]21 (mixture of isomers),81,10,6,.,.,.,.
O=C(C[C@H]1CC[C@@H]2[C@H](COC[C@@H](O)CN2C(=O)c2cnccn2)O1)NCc1ccccc1,-9,4,.,.,.,.,.
O=C(Nc1ccccc1F)N[C@@H]1CC[C@@H](CCNS(=O)(=O)c2ccccc2)O[C@@H]1CO,-58,-24,-3,.,.,.,.
COc1ccc(-c2ccc([C@@H]3[C@H](CO)N4CCCCN(C(=O)NC(C)C)C[C@@H]34)cc2)cc1,109*,-17,9,108*,67,10,45*
CNC[C@H]1Oc2cc(C#Cc3ccccn3)ccc2S(=O)(=O)N([C@@H](C)CO)C[C@@H]1C,101*,-41,7,111*,93,4,4
CCC(=O)N1C[C@H](C)[C@@H](OC)CN(C)C(=O)c2ccc(NC(=O)CC(F)(F)F)cc2OC[C@H]1C,.,9,-12,.,.,.,.
C[C@@H]1CN([C@H](C)CO)C(=O)c2cc(NC(=O)Nc3ccc4c(c3)OCO4)ccc2O[C@@H](C)CCCCO[C@H]1CN(C)Cc1ccc2c(c1)OCO2,.,-67,.,.,.,.,.
O=C(C1CCOCC1)N1CC[C@@H]2[C@@H](CO)Nc3ccc(-c4cccc(F)c4)cc3[C@@H]21,58,-15,-6,.,.,.,.
C[C@@H]1CCCCO[C@H](CN(C)C(=O)Nc2ccccc2)[C@H](C)CN([C@@H](C)CO)C(=O)c2cc(NC(=O)C3CCCCC3)ccc2O1,57,-71,0,.,.,.,.
CO[C@H]1CN(C)C(=O)c2cc(NC(=O)c3cnccn3)ccc2OC[C@H](C)NC[C@H]1C,-5,36,.,.,.,.,.
COc1ccc(S(=O)(=O)N(C)C[C@H]2Oc3cc(Br)ccc3S(=O)(=O)N([C@H](C)CO)C[C@H]2C)cc1,?,-26,5,102*,38,5,54*
Cc1ccc(S(=O)(=O)Nc2ccc3c(c2)CC(=O)N([C@@H](C)CO)C[C@@H](C)[C@@H](CN(C)C(=O)Nc2cccc4ccccc24)O3)cc1,47,-35,-8,.,.,.,.
Cc1noc(C)c1NC(=O)Nc1ccc2c(c1)C(=O)N([C@H](C)CO)C[C@@H](C)[C@@H](CN(C)Cc1ccc(Cl)c(Cl)c1)O2,44,-5,2,.,.,.,.
CO[C@H](CN(C)C(=O)Nc1ccc(C(F)(F)F)cc1)[C@@H](C)CN(Cc1ccccc1Cl)[C@H](C)CO,98*,-45,.,103*,69,45*,103*
C[C@@H]1CCCCO[C@H](CN(C)S(=O)(=O)c2ccccc2)[C@H](C)CN([C@@H](C)CO)C(=O)c2cc(NS(=O)(=O)c3ccccc3)ccc2O1,84,-38,.,.,.,.,.
C[C@@H]1CN([C@H](C)CO)C(=O)c2cc(NS(=O)(=O)c3ccc(Cl)cc3)ccc2O[C@@H]1CN(C)C(=O)Nc1ccc(C(F)(F)F)cc1,8,19,.,.,.,.,.
Cc1ccc(S(=O)(=O)Nc2ccc3c(c2)CC(=O)N([C@H](C)CO)C[C@H](C)[C@@H](CN(C)Cc2ccccc2)O3)cc1,.,-8,-3,.,.,.,.
SMILES,T cruzi growth-1,Pf Dd2 growth,C diff growth,T cruzi growth-2,T cruzi growth-3,NIH3T3 tox,3T3 cytotox 2
COc1ccc(NC(=O)N[C@H]2CC[C@@H](CCNC(=O)CN3CCOCC3)O[C@H]2CO)cc1,-36,13,3,.,.,.,.
CCCC#Cc1ccc([C@H]2[C@@H](C#N)N(C(=O)C3CCC3)[C@@H]2CO)cc1,99*,-33,-5,102*,100*,-25,-7
Cc1ccc(S(=O)(=O)N(C)C[C@H]2OCCCC[C@H](C)Oc3ccc(NC(=O)Nc4ccccc4)cc3C(=O)N([C@@H](C)CO)C[C@@H]2C)cc1,111*,-83*,6,101*,107*,-24,3
C[C@@H]1CCCCO[C@@H](CN(C)C(=O)Nc2ccc(C(F)(F)F)cc2)[C@@H](C)CN([C@H](C)CO)C(=O)c2cc(NC(=O)Nc3ccc(C(F)(F)F)cc3)ccc2O1,116*,0,5,108*,93,28,?
C[C@H]1CN([C@@H](C)CO)S(=O)(=O)c2ccc(C#CCC3CCCC3)cc2O[C@@H]1CN(C)C,73,-55,31,.,.,.,.
C[C@@H]1CN([C@H](C)CO)C(=O)c2cc(C3=CCCC3)cnc2O[C@@H]1CN(C)C(=O)Nc1ccc(C(F)(F)F)cc1,111*,-4,21,107*,84,?,104*
CN(C)CC(=O)Nc1ccc2c(c1)[C@H]1C[C@@H](CC(=O)NCC3CC3)O[C@H](CO)[C@H]1O2,-1,6,0,.,.,.,.
COc1cccc(CNC(=O)c2cc3c(c(-c4cccc(-c5ccncc5)c4)n2)[C@H](CCO)N([S@@](=O)C(C)(C)C)C3)c1,100*,-78,.,110*,93,-12,52*
COc1ccccc1S(=O)(=O)N[C@H]1CC[C@H](CCNC(=O)C2CCC2)O[C@H]1CO,.,-16,2,.,.,.,.
C[C@@H]1CN([C@@H](C)CO)C(=O)c2cc(NS(=O)(=O)c3ccc(Cl)cc3)ccc2O[C@@H]1CN(C)Cc1ccc(C(=O)Nc2ccccc2N)cc1,106*,?,1,108*,55,21,62*
Cc1ccccc1-c1ccc2c(c1)O[C@@H](CN(C)CC1CC1)[C@@H](C)CN([C@H](C)CO)S2(=O)=O,48,-52,1,.,.,.,.
C[C@@H]1CCCCO[C@@H](CN(C)S(=O)(=O)c2cn(C)cn2)[C@@H](C)CN([C@H](C)CO)C(=O)c2cc(NC(=O)Nc3ccc(F)cc3)ccc2O1,-6,-24,.,.,.,.,.
